Holding throughout (parameters): scale not given: direction of the effect not stated beside the values
In assay [1] the target is Protein translocase subunit SecA (Escherichia coli (strain K12)) (UniProt P10408). The assay can be described thus: Assay to Identify E. coli SecA ATPase Inhibitors. Format: functional. To be noted: 30 µM.
In assay [2] the target is T1, Ubiquitin-activating enzyme e1, putative (Leishmania donovani (strain BPK282A1)) (UniProt E9BSI1).
T1 sequence (whole entry): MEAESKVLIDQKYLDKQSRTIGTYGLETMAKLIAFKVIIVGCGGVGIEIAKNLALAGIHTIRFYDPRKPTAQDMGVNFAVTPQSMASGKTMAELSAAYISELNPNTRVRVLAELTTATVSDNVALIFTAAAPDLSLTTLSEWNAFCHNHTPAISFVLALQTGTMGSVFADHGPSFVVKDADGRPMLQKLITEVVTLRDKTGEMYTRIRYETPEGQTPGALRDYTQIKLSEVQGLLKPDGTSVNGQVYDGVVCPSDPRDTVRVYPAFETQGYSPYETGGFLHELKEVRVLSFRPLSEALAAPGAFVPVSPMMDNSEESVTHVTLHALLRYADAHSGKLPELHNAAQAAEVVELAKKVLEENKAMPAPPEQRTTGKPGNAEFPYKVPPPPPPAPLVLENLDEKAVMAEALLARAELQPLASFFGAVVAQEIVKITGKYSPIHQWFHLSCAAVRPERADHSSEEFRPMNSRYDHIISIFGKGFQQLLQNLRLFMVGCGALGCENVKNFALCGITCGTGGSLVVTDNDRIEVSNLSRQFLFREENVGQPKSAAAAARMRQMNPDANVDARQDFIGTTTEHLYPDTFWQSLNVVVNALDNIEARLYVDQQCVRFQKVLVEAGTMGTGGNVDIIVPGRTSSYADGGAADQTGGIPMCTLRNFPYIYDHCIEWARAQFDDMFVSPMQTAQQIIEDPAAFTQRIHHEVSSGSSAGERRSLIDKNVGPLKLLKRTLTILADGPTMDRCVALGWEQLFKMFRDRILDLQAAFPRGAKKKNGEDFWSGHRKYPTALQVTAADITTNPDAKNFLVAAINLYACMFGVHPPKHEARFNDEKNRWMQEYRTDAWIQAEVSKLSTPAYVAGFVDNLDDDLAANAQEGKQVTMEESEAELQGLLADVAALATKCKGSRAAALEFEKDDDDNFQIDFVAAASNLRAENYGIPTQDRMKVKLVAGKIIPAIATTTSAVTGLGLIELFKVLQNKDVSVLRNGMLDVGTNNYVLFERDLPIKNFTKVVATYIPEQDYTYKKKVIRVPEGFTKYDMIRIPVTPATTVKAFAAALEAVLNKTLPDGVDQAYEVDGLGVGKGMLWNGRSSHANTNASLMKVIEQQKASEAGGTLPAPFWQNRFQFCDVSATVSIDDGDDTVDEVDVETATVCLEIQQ
The experiment in a line: Leishmania donovani Ubiquitin Activating Enzyme (LdE1). Format: functional. To be noted: 30 µM.

Assay [3] concerns the target AMP-activated protein kinase, AMPK (Homo sapiens) (UniProt P54646+O43741+P54619+Q9UGJ0+Q9Y478+Q13131+Q9UGI9). The experiment in a line: AMP-dependent Kinase enzyme assay. An in vitro enzyme assay that detects ADP turnover that is directly proportional to AMPK activity. This uses naive AMPK that is activated during the assay with MK-8722. The format is functional. To be noted: 30 µM.

Assay [4] addresses Sialic acid-binding Ig-like lectin 9 (Homo sapiens) (UniProt Q9Y336). The experiment in a line: Hs-Siglec9 ALPHAscreen SOP 20170721. To be noted: 10 µM. On the technique in general: Bead proximity is the source of the signal in Alpha formats.
For assay [5], the system named is Trypanosoma cruzi. The experiment in a line: Trypanosoma cruzi phosphomannomutase and mannose-1-phosphate guanylyltransferase assay. To be noted: 10 µM. The format is functional.
The target of assay [6] is T2, Arginase-2, mitochondrial (Homo sapiens) (UniProt P78540).
T2 sequence (whole entry): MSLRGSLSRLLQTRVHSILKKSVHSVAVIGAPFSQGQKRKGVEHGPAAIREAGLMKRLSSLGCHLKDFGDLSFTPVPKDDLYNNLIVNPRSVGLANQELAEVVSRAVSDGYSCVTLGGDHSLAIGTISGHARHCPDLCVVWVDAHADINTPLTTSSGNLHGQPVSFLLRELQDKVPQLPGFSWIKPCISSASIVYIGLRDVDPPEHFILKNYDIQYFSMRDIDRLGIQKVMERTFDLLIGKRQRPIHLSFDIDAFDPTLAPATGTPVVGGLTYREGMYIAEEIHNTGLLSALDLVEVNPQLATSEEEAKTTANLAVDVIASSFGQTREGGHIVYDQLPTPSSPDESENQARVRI
The assay can be described thus: in vitro enzyme assay to detect the production of urea directly proportional to the activity of Arginase II. Note: in the data most compounds retested in dose-response had high values. Format: functional. As to conditions: 33.3 µM.

For assay [7], the target named is T3, Proteasome subunit beta (Trypanosoma cruzi) (UniProt O96673).
T3 sequence (whole entry): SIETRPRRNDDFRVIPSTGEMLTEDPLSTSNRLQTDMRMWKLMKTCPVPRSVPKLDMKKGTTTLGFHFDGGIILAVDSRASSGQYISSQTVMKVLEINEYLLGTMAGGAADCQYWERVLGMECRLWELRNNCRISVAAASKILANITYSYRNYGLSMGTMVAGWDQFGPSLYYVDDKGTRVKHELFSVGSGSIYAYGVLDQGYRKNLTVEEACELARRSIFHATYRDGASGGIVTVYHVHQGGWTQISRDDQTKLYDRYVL
The experiment in a line: Trypanosoma cruzi proteasome chymotrypsin-like activity (TcProtChymo) assay. Note: in the data most compounds retested in dose-response had high values. Format: functional. To be noted: 9.37 µM.

For assay [8], the species on record is Homo sapiens. The assay can be described thus: To identify inhibition of the IFN signalling (Jak-Stat) pathway via expression of an eGFP reporter gene under the control of an IFN-stimulated response element (ISRE) containing MxA promoter. Format: functional. As to conditions: 30 µM.
The target of assay [9] is T4, Tyrosyl-tRNA synthetase, putative (Trypanosoma cruzi (strain CL Brener)) (UniProt Q4DSP6).
T4 sequence (whole entry): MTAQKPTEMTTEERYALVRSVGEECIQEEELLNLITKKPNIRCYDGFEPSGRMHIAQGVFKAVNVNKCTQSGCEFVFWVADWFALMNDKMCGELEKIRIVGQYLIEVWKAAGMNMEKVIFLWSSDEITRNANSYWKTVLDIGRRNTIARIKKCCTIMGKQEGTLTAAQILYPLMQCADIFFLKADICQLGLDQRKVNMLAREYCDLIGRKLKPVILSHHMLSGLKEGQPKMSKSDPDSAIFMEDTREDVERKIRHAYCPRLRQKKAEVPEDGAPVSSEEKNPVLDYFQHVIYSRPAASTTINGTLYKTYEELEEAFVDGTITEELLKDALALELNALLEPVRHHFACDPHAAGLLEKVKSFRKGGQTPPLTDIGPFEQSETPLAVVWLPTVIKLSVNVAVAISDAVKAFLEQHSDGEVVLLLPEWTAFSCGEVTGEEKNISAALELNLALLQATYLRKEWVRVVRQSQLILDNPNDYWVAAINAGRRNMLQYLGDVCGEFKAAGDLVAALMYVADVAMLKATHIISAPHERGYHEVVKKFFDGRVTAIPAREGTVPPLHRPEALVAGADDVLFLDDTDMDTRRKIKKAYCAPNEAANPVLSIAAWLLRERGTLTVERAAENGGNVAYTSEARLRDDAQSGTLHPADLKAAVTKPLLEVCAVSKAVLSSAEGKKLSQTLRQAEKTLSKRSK
The experiment in a line: Trypanosoma cruzi tyrosyl tRNA synthetase (TcYRS) _High Tyrosine SOP. Note: in the data most compounds retested in dose-response had high values. The format is functional. To be noted: 30 µM.

Assay [10] has as its target T4, Tyrosyl-tRNA synthetase, putative (Trypanosoma cruzi (strain CL Brener)). The assay can be described thus: Trypanosoma cruzi tyrosyl tRNA synthetase (TcYRS) SOP. Format: functional. As to conditions: 30 µM.
In assay [11] the target is Chromo domain-containing protein 1 (Saccharomyces cerevisiae (strain ATCC 204508 / S288c) (Baker's yeast)) (UniProt P32657). The experiment in a line: ScCHD-1 Enzyme Inhibition Assay. Note: in the data most compounds retested in dose-response had high values. The format is functional. As to conditions: 30 µM.
Chromo domain-containing protein 1 (Saccharomyces cerevisiae (strain ATCC 204508 / S288c) (Baker's yeast)), sequence (P32657 whole entry, the tested form may be a part): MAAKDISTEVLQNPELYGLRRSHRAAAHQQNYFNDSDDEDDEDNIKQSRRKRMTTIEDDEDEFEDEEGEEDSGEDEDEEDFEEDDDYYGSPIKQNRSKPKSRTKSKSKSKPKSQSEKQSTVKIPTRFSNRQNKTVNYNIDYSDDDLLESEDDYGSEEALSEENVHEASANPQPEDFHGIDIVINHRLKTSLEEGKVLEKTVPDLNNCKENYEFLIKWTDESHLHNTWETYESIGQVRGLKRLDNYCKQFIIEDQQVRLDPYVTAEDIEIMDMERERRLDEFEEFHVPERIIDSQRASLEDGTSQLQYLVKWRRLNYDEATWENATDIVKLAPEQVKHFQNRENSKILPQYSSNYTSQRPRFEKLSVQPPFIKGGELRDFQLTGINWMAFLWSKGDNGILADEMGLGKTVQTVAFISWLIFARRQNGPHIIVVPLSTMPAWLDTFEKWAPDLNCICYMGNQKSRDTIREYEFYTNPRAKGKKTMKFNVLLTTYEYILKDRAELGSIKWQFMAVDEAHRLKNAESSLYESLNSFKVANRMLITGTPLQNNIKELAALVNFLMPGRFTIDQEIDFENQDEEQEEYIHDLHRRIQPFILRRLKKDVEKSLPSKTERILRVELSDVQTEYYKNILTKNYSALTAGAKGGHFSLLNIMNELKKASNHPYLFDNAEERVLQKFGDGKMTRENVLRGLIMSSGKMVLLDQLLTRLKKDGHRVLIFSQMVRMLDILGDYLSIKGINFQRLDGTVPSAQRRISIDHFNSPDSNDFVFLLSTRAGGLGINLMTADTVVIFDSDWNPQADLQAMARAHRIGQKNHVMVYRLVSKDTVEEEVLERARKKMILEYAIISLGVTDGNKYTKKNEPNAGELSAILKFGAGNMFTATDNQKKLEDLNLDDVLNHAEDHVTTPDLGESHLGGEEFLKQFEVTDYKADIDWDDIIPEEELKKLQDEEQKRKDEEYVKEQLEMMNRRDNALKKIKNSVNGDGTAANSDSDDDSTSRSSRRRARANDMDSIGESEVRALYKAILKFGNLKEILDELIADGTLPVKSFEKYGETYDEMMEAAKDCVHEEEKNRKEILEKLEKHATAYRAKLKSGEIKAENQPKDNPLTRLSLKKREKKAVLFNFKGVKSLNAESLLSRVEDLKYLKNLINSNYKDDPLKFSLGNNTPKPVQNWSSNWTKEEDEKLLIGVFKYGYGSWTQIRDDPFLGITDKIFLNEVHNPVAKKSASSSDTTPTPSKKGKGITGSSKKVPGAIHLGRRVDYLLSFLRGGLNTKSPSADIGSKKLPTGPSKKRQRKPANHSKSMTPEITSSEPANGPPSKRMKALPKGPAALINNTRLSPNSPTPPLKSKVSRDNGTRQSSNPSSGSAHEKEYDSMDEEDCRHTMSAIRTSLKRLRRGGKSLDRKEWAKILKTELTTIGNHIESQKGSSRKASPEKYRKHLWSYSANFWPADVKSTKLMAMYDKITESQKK

The structures appear in SMILES notation. For some of these results: Potency and affinity values are given separately.

Protein translocase subunit SecA (Escherichia coli (strain K12)), sequence (P10408 whole entry): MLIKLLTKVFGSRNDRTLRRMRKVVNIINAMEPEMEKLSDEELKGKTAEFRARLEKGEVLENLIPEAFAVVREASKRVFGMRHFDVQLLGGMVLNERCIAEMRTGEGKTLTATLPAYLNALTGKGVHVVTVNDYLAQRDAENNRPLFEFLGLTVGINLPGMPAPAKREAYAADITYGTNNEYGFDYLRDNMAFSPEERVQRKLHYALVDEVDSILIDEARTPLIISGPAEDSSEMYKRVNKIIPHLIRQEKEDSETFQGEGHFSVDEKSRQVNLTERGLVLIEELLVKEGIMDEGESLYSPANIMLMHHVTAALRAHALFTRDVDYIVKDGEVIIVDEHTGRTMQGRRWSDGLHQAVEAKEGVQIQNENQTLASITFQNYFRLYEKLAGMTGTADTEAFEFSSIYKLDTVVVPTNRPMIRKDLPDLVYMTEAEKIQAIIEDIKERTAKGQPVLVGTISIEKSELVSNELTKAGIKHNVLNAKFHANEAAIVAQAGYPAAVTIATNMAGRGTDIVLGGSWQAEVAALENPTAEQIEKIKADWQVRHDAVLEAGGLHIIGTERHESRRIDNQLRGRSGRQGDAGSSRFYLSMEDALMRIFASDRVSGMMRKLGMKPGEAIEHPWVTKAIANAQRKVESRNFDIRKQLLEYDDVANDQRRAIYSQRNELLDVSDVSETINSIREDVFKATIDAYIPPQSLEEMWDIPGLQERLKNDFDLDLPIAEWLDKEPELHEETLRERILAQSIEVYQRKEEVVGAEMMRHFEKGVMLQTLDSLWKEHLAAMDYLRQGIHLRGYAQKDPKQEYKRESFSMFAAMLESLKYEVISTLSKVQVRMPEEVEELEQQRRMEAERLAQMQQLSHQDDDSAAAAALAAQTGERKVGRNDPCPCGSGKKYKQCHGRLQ
Sialic acid-binding Ig-like lectin 9 (Homo sapiens), sequence (Q9Y336 whole entry): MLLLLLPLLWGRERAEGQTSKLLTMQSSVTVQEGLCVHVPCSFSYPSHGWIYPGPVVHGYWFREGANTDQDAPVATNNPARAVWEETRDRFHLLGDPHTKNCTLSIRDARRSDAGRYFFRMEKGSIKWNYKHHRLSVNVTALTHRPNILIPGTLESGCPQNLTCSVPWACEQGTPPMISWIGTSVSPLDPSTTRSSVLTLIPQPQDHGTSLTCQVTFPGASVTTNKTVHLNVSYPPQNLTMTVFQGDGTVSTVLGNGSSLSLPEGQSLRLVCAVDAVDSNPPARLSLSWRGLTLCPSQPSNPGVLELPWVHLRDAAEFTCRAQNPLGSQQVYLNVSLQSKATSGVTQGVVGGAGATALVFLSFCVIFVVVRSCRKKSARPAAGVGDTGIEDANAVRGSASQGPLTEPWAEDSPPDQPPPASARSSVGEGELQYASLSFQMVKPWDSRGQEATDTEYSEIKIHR

As to `COCCCN(CCOC)C(=O)Nc1ccccc1Br`, the Percent Effect was 0.00988% in assay [1]; -5.26% in [2]; 4.89% in assay [3]; -4.8% in assay [4]; -1.46% in [5]; -10.7% in assay [6]. The Percent Effect in assay [7] was 2.01%; in [8] it was -13.7%; in [9], 3.19%; in [10], 2.6%; in assay [11], 0.558%.

`CCc1cnc(N2C[C@H]3C[C@H](C(=O)N(C)C)[C@@H](C2)O3)nc1`: the Percent Effect in assay [1] was -0.24%; in assay [2], 13.3%; in assay [3], 0.237%; in [4] it was 8.45%; in assay [5], 0.579%; in [6], -53.6%. Moreover, the Percent Effect was 2.91% in assay [7]; -12.6% in assay [8]; 5.21% in assay [9]; 10% in assay [10]; -6.38% in assay [11].

On to `Cc1cc(CN2CCC(c3ccnn3CCO)CC2)no1`, for which the Percent Effect was -3.65% in assay [1]; 20.2% in assay [2]; -6.78% in [3]; 7.01% in assay [4]; 6.7% in [5]; 3.8% in assay [6]. Further, the Percent Effect in [7] was 7.45%; in [8] it was -6.11%; in [9] it was 4.43%; in assay [10], 21.5%; in assay [11] it was -6.58%.

With `Cc1cc(NC(=O)CCc2ccsc2)n(C)n1`, the Percent Effect in assay [1] is -8.05%; in [2] it was 4.17%; in [3] it was -4.38%; in assay [4], -1.11%; in assay [5], -3.98%; in [6], 3.97%. The Percent Effect in assay [7] is 17.7%; in assay [8], -3.97%; in assay [9], 1.05%; in [10], 7.69%; in [11] it was -4.62%.

Regarding `CC1CN(Cc2noc(C3CC3)n2)CCN1Cc1nccn1C` (stereo not drawn), the Percent Effect in assay [1] is -5.15%; in assay [2], 2.53%; in [3] it was -12.8%; in [4], 3.3%; in assay [5], 5.19%; in [6] it was -2.66%. In addition, the Percent Effect in assay [7] is 1.72%; in assay [8], 8.77%; in [9], 6.4%; in assay [10] it was 11.4%; in assay [11], -1.35%.

On to `CCCc1nc(CN2CCN(CC(O)c3ccccc3)CC2)no1` (stereo not drawn), for which the Percent Effect in assay [1] is -2.75%; in assay [2] it was 11.4%; in assay [3], -0.305%; in assay [4], 1.98%; in [5], -1.54%; in assay [6] it was 4.09%. Also, the Percent Effect in assay [7] is 8.23%; in assay [8] it was 7.59%; in assay [9], 5.21%; in assay [10], -2.53%; in assay [11], -26.1%.

Take `O=C(Nc1ccccc1OC(F)F)C1=NN(c2ccccc2)C(=O)CN1`: the Percent Effect in assay [1] was -1.64%; in assay [2] it was 10.1%; in [3] it was -3.73%; in assay [4] it was -7.92%; in [5], -3.87%; in assay [6], 3.04%. Moreover, the Percent Effect was 8.11% in assay [7]; 8.86% in assay [8]; -0.493% in assay [9]; 11.4% in assay [10]; -4.54% in assay [11].

As for `CN1CCN(C[C@@H]2OC[C@H]3CN(Cc4cccc(F)c4)CC[C@H]32)CC1`, the Percent Effect was 0.931% in [1]; 2.67% in assay [2]; 4.95% in [3]; 4.78% in [4]; 2.9% in assay [5]; -53.9% in assay [6]. Moreover, the Percent Effect was 7.01% in assay [7]; -8.27% in [8]; 2.08% in assay [9]; 2.5% in [10]; -4.33% in assay [11].
